Compound activity as filed in PubChem BioAssay.
Most compounds without a hit are left out; they make up all but 27% or so of the library.
CYP2C19 act = increases human CYP2C19 enzyme activity. P33261. recombinant CYP2C19, luciferin-H EGE luminescence; stronger effect = higher value; 0 = fully inhibited enzyme, 1 = untreated enzyme. activation factor at 5 µM. 96,000 tested, under 10 active. AID 1025;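 active means activation factor of at least 2 at 5 µM in the primary screen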;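 further: 0 = wells with 2.5 mM tranylcypromine and 1 = vehicle-only wells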
CYP2C9 act = CYP2C9 (human) activation | activation factor at 5 µM | P11712 | 1.4% of 96,000 active | AID 1024 | recombinant CYP2C9, luciferin-H conversion, luminescence; stronger effect = higher value; factor 1 = untreated enzyme, 0 = blocked;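 active means activation factor of 2 or more for CYP2C9 at a 5 µM dose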;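 further: 0 = sulfaphenazole-blocked wells and 1 = vehicle-only wells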
Target sequence (P11712 whole entry, looked up): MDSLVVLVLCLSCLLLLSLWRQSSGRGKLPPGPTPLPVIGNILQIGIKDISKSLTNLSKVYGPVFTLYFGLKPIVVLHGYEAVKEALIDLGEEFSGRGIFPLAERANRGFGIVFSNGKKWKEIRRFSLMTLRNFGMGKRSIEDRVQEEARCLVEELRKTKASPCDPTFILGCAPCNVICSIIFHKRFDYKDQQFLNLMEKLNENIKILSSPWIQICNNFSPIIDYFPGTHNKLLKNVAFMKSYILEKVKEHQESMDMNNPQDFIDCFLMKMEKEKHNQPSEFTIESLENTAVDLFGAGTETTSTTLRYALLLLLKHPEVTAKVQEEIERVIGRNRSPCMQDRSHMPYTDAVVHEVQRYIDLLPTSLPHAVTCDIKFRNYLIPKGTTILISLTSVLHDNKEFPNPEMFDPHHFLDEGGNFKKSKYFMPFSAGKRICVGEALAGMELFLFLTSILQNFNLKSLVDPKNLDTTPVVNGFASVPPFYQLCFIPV
CYP2C19 inhib = blocks human cytochrome P450 2C19; P33261; CYP2C19 Supersomes, luciferin-H EGE luminescence, 30 min; inhibition, % at 5 µM; 21% of 96,000 active; AID 778;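 active means CYP2C19 inhibition above a set limit at 5 µM in the primary screen, cut at about 50% in these data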;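 further: plate controls were negative control wells for no effect and 2.5 mM tranylcypromine positive control for full effect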
sEH activator = increases human soluble epoxide hydrolase activity; P34913; purified human sEH enzymatic activity, activator screen; activation, % at 2 µM; 0.04% of 91,000 active; in the data active means activation above about 37%
sEH inh = inhibitors of human soluble epoxide hydrolase; P34913; 0.34% of 91,000 active; recombinant human sEH enzymatic activity assay; AID 707; inhibition, % at 2 µM; in the data active means inhibition above about 80%
CYP2C9 inhib = inhibitors of human CYP2C9; 20% of 96,000 active; inhibition, % at 5 µM; AID 777; P11712; CYP2C9 Supersomes, luciferin-H conversion, luminescence;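 active means blocking of liver enzyme CYP2C9 beyond about 50% at 5 µM, limit read from the data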
* = called active by the depositor; x = not tested or not shown.

SMILES | CYP2C19 act | CYP2C9 act | CYP2C19 inhib | sEH activator | sEH inh | CYP2C9 inhib
Cc1onc(-c2c(F)cccc2Cl)c1C(=O)NCCCN1CCOCC1 | 1 | 0.8 | 3.3 | -7.4 | 6.8 | 16.3
CCOC(=O)c1cc2c(=O)n3ccccc3nc2n(C(C)C)c1=NC(=O)c1ccncc1 | 0.4 | 0.5 | 64.8* | -1.4 | 1.7 | 48.2
CC(C)=C1C2CCC1C1C(=O)N(NC(=O)COc3ccc(C(C)(C)C)cc3)C(=O)C21 (stereo not drawn) | 0.9 | 0.7 | 12.4 | 2.7 | 0.5 | 31.0
Cc1nc(NC(C)C)c2cnn(CCc3ccccc3)c2n1 | 0.2 | 0.6 | 77.0* | 18.1 | -16.5 | 42.0
Cc1nn(Cc2ccccc2)c2c1C(c1ccncc1)C(C#N)=C(N)O2 (stereo not drawn) | 0.1 | 0 | 91.5* | x | x | 99.5*
CN(C)S(=O)(=O)c1cccc2nsnc12 | 0.8 | 0.9 | 16.4 | 2.5 | -2.4 | 11.6
COc1ccc(-n2c(Cc3cccs3)nnc2SCC(=O)Nc2ccc3c(c2)OCCO3)cc1 | 0.4 | 0.4 | 55.5* | 0.8 | -3.8 | 60.7*
COc1ccc(S(=O)(=O)N2CCC(C(N)=O)CC2)cc1 | x | x | x | 0.5 | -1.3 | x
COc1ccc(S(=O)(=O)N2CCN(C(=O)c3cnc(C)cn3)CC2)cc1 | 0.5 | 1 | 50.1* | 0.8 | -2.8 | -0.3
CN(c1ccccc1)c1nc(N2CCCC2)nc(-n2ccnc2)n1 | 0.6 | 0.6 | 39.7 | -3.5 | 5.3 | 39.4
Cc1c2cc(O)c(=O)cc-2oc2cc(O)c(O)cc12 | 0.7 | 0.2 | 25.2 | 12.7 | -11.0 | 81.6*
COc1ccc(C(=O)n2nc(-c3ccccc3)nc2N)cc1OC | 0.7 | 0.8 | 31.9 | 5.6 | -2.0 | 15.0
CSc1ccc(S(=O)(=O)Nc2c(C)cccc2C)cc1 | 0.6 | 0.8 | 40.1 | -13.1 | 13.2 | 16.1
COc1cccc(C2=NO[C@@H]3C(=O)N(Cc4ccccc4)C(=O)[C@H]23)c1OC | 0 | 0.1 | 97.2* | 12.2 | -10.3 | 88.4*
C[N+]1=C2CCCCCN2C(O)(c2ccccc2)C1 (stereo not drawn) | 1.2 | 1.1 | -15.7 | x | x | -8.2
COC(=O)c1c(NC(=O)C2c3ccccc3Oc3ccccc32)sc(C)c1C | 0.9 | 0.6 | 12.3 | 16.5 | -13.6 | 40.0
Cc1cc(/C=N/NC(N)=O)c(C)c(CO)c1 | 0.8 | 1 | 20.5 | 4.3 | -6.4 | 2.3
CCS(=O)(=O)n1nc(-c2ccccc2)nc1SC | 0.4 | 1.1 | 56.1* | 12.9 | -12.8 | -11.4
C=CCOC(=O)c1sc(NC(=O)c2ccco2)nc1C | 0.8 | 0.2 | 16.3 | 7.1 | -7.5 | 81.8*
CCCn1c(SCC(=O)Nc2ccc3c(c2)OCCO3)nnc1-c1ccco1 | 0.3 | 0.1 | 72.7* | -21.1 | 23.9 | 91.5*
COc1ccc(C2c3sc(=O)[nH]c3SC3C(=O)N(c4ccccc4)C(=O)C32)cc1 (stereo not drawn) | 0.4 | 0.2 | 62.1* | -15.5 | 15.3 | 80.9*
CCOC(=O)C1CCN(Cc2coc3c(Cl)cc(Cl)cc3c2=O)CC1 | 0.9 | 1.8 | 6.8 | -1.2 | 1.1 | -80.2
CC1Cc2ccccc2N1C(=O)CSc1nnc(CNc2ccccc2)o1 (stereo not drawn) | 1 | 1 | -0.4 | 4.0 | -4.4 | -3.2
COc1cccc(-c2nnc(SCC(=O)Nc3cc(C)ccc3OC)n2N)c1 | 0.8 | 0.8 | 18.4 | -3.0 | 1.6 | 17.2
CCCc1nc(SCC(=O)c2ccccc2)c2c(=O)n(C)c(=O)n(C)c2n1 | 1 | 0.1 | 3.1 | x | x | 86.0*
SMILES | CYP2C19 act | CYP2C9 act | CYP2C19 inhib | sEH activator | sEH inh | CYP2C9 inhib
O=C(NC(NNc1ccc([N+](=O)[O-])cc1)(C(F)(F)F)C(F)(F)F)c1ccccc1Cl | 0.6 | 0.5 | 45.0 | -6.3 | 6.2 | 53.4*
NC(=O)CS(=O)(=O)c1nc2ccccc2n1Cc1ccccc1F | 0.6 | 1.1 | 38.8 | -0.7 | 4.8 | -7.1
CC(=O)c1cccc(NC(=O)CN2C(=O)NC3(CCCCCCC3)C2=O)c1 | 0.9 | 0.8 | 7.8 | 13.5 | -12.2 | 22.1
CN1CCN(CCC(=O)Nc2ccccc2Cl)CC1 | x | x | x | 0.2 | 1.1 | x
O=C(CSc1nc2ccccc2o1)Nc1ccc(N2CCOCC2)cc1 | 0.8 | 0.8 | 22.3 | -4.4 | 3.7 | 23.5
CCc1cc2ccccc2nc1SCC(=O)N1CCN(C(=O)c2ccco2)CC1 | 0.2 | 0.2 | 83.0* | x | x | 80.3*
CCNC(=O)COc1ccc(Br)cc1Cl | 0.3 | 0.4 | 72.9* | -2.9 | 2.4 | 57.3*
COC(=O)C1CCN(C(=O)c2c(-c3ccccc3Cl)noc2C)CC1 | 0.5 | 0.9 | 54.3* | -1.2 | -0.6 | 14.8
Cc1ccc(Nc2nc(N)nc(CN3CCN(Cc4ccc5c(c4)OCO5)CC3)n2)cc1 | 0.5 | 0.6 | 51.5* | 1.9 | 2.3 | 43.7
CCn1cnc2sc(-c3ccccc3)cc2c1=O | 0.6 | 0.3 | 44.4 | 2.0 | -2.5 | 71.0*
O=C1CC(N2CCOCC2)C(=O)N1Cc1ccc(N2CCCC2=O)cc1 (stereo not drawn) | 1.1 | 1.1 | -6.5 | -9.5 | 9.6 | -6.7
O=C(CSCC(=O)Nc1nccs1)Nc1ccccc1 | 0.8 | 0.8 | 23.5 | -5.8 | 6.4 | 18.6
COc1cccc(-c2nn(C)c3sc(C(=O)N4CCN(c5ccccn5)CC4)cc23)c1 | 0.6 | 0.2 | 42.5 | x | x | 80.2*
O=C(CN1C(=O)COc2ccccc21)N(Cc1ccc2c(c1)OCO2)CC1CCCO1 (stereo not drawn) | 0.9 | 0.9 | 13.7 | 14.3 | -15.7 | 14.3
COC(=O)Nc1sc2c(c1C(=O)NCc1ccco1)CCCC2 | 1.1 | 1 | -5.2 | 4.1 | -1.9 | 4.1
CCOC(=O)CNC(=O)COc1ccc(Cl)cc1Br | 0.5 | 0.9 | 46.0 | -1.2 | 4.6 | 11.7
CC(CNC(=O)C(=O)NC(C)CCc1ccccc1)Cc1ccccc1 (stereo not drawn) | 0.9 | 0.9 | 7.7 | 0.5 | 1.7 | 13.0
COc1cc(OC)cc(-c2cc3nc(C)cc(N4CCN(C(=O)c5ccco5)CC4)n3n2)c1 | 0.5 | 0.7 | 54.6* | 0.8 | -2.6 | 29.0
C=CCN1C(=O)C(CC(=O)Nc2ccccc2)SC1=Nc1c(C)n(C)n(-c2ccccc2)c1=O (stereo not drawn) | 0.7 | 0.6 | 25.6 | 12.3 | -8.5 | 40.7
O=C(CCn1c(=O)sc2ccccc21)Nc1nccs1 | 0.2 | 1.1 | 83.7* | -4.6 | 7.1 | -9.1
CN(C)S(=O)(=O)c1ccc(S(=O)(=O)N2CCCC2)cc1 | 0.4 | 1 | 62.2* | -3.1 | 5.2 | 0.7
O=C(CCSc1ccc(Cl)cc1)N1CCN(c2ncccn2)CC1 | 0.7 | 0.4 | 25.1 | -4.5 | 4.1 | 64.7*
Cc1onc(-c2ccccc2Cl)c1C(=O)N1CCCCC1C(=O)O (stereo not drawn) | 0.9 | 1 | 9.5 | -14.7 | 16.1 | 0.7
CC(Sc1nc(N2CCOCC2)c2c(c1C#N)CC(C)(C)OC2)C(=O)Nc1ccccc1 (stereo not drawn) | x | x | x | -3.5 | 1.7 | x
